# Source: PubChem BioAssay (several laboratories)
# Sampled rows, rich in hits. Any-hit rate of the full collection: about 0.82%.
# RecA splice inh: inhibitors of M. tuberculosis RecA intein splicing | inhibition, % (no concentration beside the values) | P9WHJ3 | cell-free RecA intein splicing, fluorescence | 290,000 compounds, 0.75% hits; in the data active = inhibition above about 30%;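 note: 0% = vehicle wells and 100% = reference inhibitor control wells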
# Rv3671c inh: inhibits the M. tuberculosis serine protease Rv3671c | P9WHR9 | 320,000 compounds, 0.048% hits | AID 2606 | inhibition, % at 5.96 µM; in the data active = inhibition above about 38%;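 note: extracellular domain of Rv3671c used as enzyme; 0% = enzyme with DMSO and 100% = no enzyme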
# Yp Topo-I inh: inhibitors of Yersinia pestis topoisomerase I; Y. pestis Topo-I cleavage product accumulation, plate reader; activity, % at 10 µM; 360,000 compounds, 0.064% hits; in the data active = activity above about 50%, passing the limit was not always enough
# FadD28 FP inh: M. tuberculosis FadD28 bisubstrate binding inhibition | FadD28 bisubstrate probe binding, fluorescence polarization | inhibition, % at 12.5 µM | 360,000 compounds, 0.22% hits | AID 588549; in the data active = inhibition above about 8.5%, passing the limit was not always enough
# BioA inh: blocks M. tuberculosis BioA enzyme activity. purified M. tuberculosis BioA enzyme, plate reader. inhibition, % at 9.99 µM. 360,000 compounds, 0.096% hits. AID 602481; in the data active = inhibition above about 40%
# UGM FP inh: inhibitors of M. tuberculosis UDP-galactopyranose mutase. inhibition, % at 10 µM. 320,000 compounds, 0.06% hits. P9WIQ1. purified UGM, fluorescence polarization probe displacement; in the data active = inhibition above about 10%, passing the limit was not always enough
# Target sequence (P9WIQ1 whole entry, looked up): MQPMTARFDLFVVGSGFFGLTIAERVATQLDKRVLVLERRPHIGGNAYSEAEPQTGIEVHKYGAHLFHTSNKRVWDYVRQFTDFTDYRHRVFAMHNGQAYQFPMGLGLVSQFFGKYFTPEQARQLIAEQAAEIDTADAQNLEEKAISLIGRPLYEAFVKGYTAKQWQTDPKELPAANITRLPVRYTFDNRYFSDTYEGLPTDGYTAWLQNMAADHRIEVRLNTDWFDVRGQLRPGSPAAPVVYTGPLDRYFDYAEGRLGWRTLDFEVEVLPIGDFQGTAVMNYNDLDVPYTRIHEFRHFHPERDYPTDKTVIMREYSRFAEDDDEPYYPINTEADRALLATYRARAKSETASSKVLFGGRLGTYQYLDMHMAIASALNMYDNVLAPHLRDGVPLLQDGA
# GFP chromo cs: counter-screen: blocks GFP chromophore formation | shares compounds with RecA splice inh | EC50, µM | 2,100 compounds, 83% hits | cell-free GFP chromophore formation, fluorescence; call rule not given here
# Starred values were filed as active, the others as inactive; u = inconclusive; x = not tested or not shown.
SMILES,RecA splice inh,Rv3671c inh,Yp Topo-I inh,FadD28 FP inh,BioA inh,UGM FP inh,GFP chromo cs
CCCCCCCCCCOC(=O)Cn1c(COc2cccc(C)c2)[n+](C)c2ccccc21,55*,-6,-9,-50,13,-1,9.4*
Cc1ccc(NC(=O)C2CCN(S(=O)(=O)c3cccs3)CC2)cc1,-2,4,11,0,x,2,x
CNC[C@H]1Oc2ccc(NC(=O)Nc3ccc(C(F)(F)F)cc3)cc2CC(=O)N([C@@H](C)CO)C[C@H]1C,x,x,x,x,4,x,x
COc1ccc(NC(=O)N(C)C[C@@H]2Oc3ncc(C#CCC(C)C)cc3C(=O)N([C@@H](C)CO)C[C@@H]2C)cc1,x,x,x,x,-3,x,x
COc1cccc(/C=N/NC(=S)Nc2cccc(S(=O)(=O)N(C)C)c2)c1,-5,-17,0,-7,-1,1,x
C[C@H]1CN([C@@H](C)CO)C(=O)Cc2cc(NC(=O)CCCCCC(=O)Nc3ccccc3N)ccc2O[C@H]1CN(C)S(=O)(=O)c1ccc(F)cc1,x,x,x,x,0,x,x
COc1cccc(-n2nnnc2S(C)(=O)=O)c1,91*,15,3,-2,0,2,7.3*
CCOC(=O)c1nnc(-c2ccccc2)nc1Sc1ccccc1Cl,40*,4,14,-4,0,0,2*
Cc1ccc(C(c2cc(Cl)c3cccnc3c2O)N2CCN(C)CC2)cc1 (centres undefined),75*,5,-12,-4,0,0,8.7*
CN1C(=O)c2ccc(C(=O)Nc3cccnc3)cc2C1=O,-1,x,-1,1,31,0,x
CN1CCc2cccc3c2[C@@H]1Cc1ccc(O)c(O)c1-3,-2,-9,-15,-3,0,x,x
COc1ccc(OC)c(N2C(=O)C(Cl)=C(N3CCCCC3)C2=O)c1,63*,4,-2,-2,x,3,17*
COc1ccc(Br)cc1[C@H]1[C@H]2C=CC[C@@H](C)[C@@H]2C(=O)N1Cc1ccccc1,34*,x,12,-2,0,x,>38
CCC(=O)N1C[C@H](C)[C@H](OC)CN(C)C(=O)c2cc(NC(=O)c3ccccc3)ccc2OC[C@H]1C,x,x,x,x,-1,x,x
C=CCn1c(NC(=O)c2ccc(Br)o2)c(S(=O)(=O)c2ccccc2)c2nc3ccccc3nc21,46*,-102,-8,-2,-1,2,31*
N#C/C(=N\Nc1ccc(S(=O)(=O)N2CCc3ccccc32)cc1)C(N)=S,31*,17,0,46*,4,0,32*
O=C(CSc1ccc(-c2nc3ccccc3[nH]2)cn1)Nc1ccc2c(c1)OCCO2,3,-16,5,-3,0,0,x
CCCN(C)C[C@H]1OCCCC[C@@H](C)Oc2ccc(NS(=O)(=O)c3ccc(C)cc3)cc2C(=O)N([C@H](C)CO)C[C@H]1C,x,x,x,x,-1,x,x
O=C(O)/C=C/C(=O)Nc1ccc(SC(F)(F)C(F)(F)C(F)(F)F)cc1,67*,-6,6,-7,x,1,37*
NC(=O)c1sc2nc3c(c(-c4ccco4)c2c1N)CCC3,7,-3,-6,2,4,0,x
COc1cccc(C(=O)N2C[C@@H]3[C@H](c4ccccc42)[C@H](CO)N3Cc2cccnc2)c1,x,x,x,x,-5,x,x
Nc1ccc(O)cc1,81*,2,x,x,x,5,31*
CCc1nnc(NC(=O)c2nc(S(=O)(=O)Cc3cccc(C)c3)ncc2Cl)s1,75*,-19,5,-3,-2,1,16*
Cc1ccc(OC(=O)c2ccc([N+](=O)[O-])cc2Cl)cn1,32*,-7,5,-1,-1,2,33*
CCOC(=O)c1nn(-c2ccccc2C)c(=O)c2c(N)scc12,48*,-14,-6,-2,x,-1,>38
SMILES,RecA splice inh,Rv3671c inh,Yp Topo-I inh,FadD28 FP inh,BioA inh,UGM FP inh,GFP chromo cs
C[C@@H]1CCCCO[C@@H](CN(C)S(=O)(=O)c2ccc(F)cc2)[C@H](C)CN([C@@H](C)CO)C(=O)c2cc(NC(=O)Cc3ccccc3)ccc2O1,x,x,x,x,-1,x,x
CCCCCc1c2c(cc(O)c1C(=O)O)OC(=O)c1c(cc(OC)cc1C(=O)CCCC)O2,31*,2,12,4,5,6,12*
COc1ccc(CN(C)C[C@H]2OCCCC[C@H](C)Oc3ccc(NS(=O)(=O)c4ccccc4)cc3C(=O)N([C@@H](C)CO)C[C@@H]2C)cc1,x,x,x,x,0,x,x
CN(CCO)c1cc(Sc2nc3ccccc3s2)c2nonc2c1[N+](=O)[O-],94*,-8,4,-4,0,1,1.4*
O=C(O)C1(P(=O)(c2ccccc2)c2ccccc2)CCCC1,-1,-6,-3,-4,0,1,x
Oc1[nH]c2ccccc2c1N=NC(=S)N1CCOCC1,67*,-16,-7,-5,0,2,>38
Cn1c(=O)[nH]c(=O)c2c1nc([N+](=O)[O-])n2Cc1ccccc1,62*,8,-18,0,x,0,17*
O=C1CCCC(O)=C1C(C#Cc1ccccc1)C1=C(O)CCCC1=O,30*,6,9,-2,-1,4,12*
COC(=O)c1ccccc1NC1=C/C(=N\S(=O)(=O)c2ccc(C(=O)O)cc2)c2ccccc2C1=O,63*,-92,-2,24*,2,0,u
Cc1noc(C)c1S(=O)(=O)N(C)C[C@H]1Oc2ccc(NC(=O)Cc3cn(C)c4ccccc34)cc2CC(=O)N([C@H](C)CO)C[C@@H]1C,x,x,x,x,-4,x,x
COc1ccc(S(=O)(=O)Nc2ccc3c(c2)CC(=O)N([C@H](C)CO)C[C@@H](C)[C@H](CN(C)S(=O)(=O)c2ccccc2)O3)cc1,x,x,x,x,2,x,x
CCC(C)[C@@H](NC(=O)OC(C)(C)C)c1nnc(S(=O)(=O)Cc2cccc(C)c2)o1 (some centres undefined),37*,x,4,-2,x,x,31*
CCCCCCCCCCCC1=C(O)C(=O)C=C(O)C1=O,x,1,-22,-1,0,2,x
C[C@@H]1CN([C@@H](C)CO)C(=O)c2cccc(NS(=O)(=O)c3ccc(F)cc3)c2O[C@H]1CN(C)CC1CCCCC1,x,x,x,x,2,x,x
Oc1ccc(/C=N/Nc2ccc(C(F)(F)F)cn2)cc1,-3,8,-14,1,x,1,x
COC(=O)C[C@H]1CC[C@H]2[C@@H](COc3ccc(NC(=O)NC(C)C)cc3C(=O)N2C)O1,x,x,x,x,3,x,x
O=C1Cc2ccccc2C(=O)N1Cc1ccccc1,90*,-52,-5,0,-2,4,1.9*
O=C(C[C@@H]1C=C[C@H](NS(=O)(=O)c2ccccc2F)[C@H](CO)O1)NCCCN1CCOCC1,x,x,x,x,-1,x,x
